Assay results from PubChem BioAssay AID2275 (Broad Institute, 2010).
The whole screen tested about 30,000 compounds, of which about 190 (0.63%) were called active. Rule as the data show it: active = viability loss activity score above about 50%; inconclusive = no clear call, values can overlap the other calls; inactive = below about 35%. For the sample, actives were picked, then their nearest neighbours and some compounds at random.

Test: cytotoxicity in HRASV12-transformed BJ fibroblasts – cell-based, luminescence, CellTiterGlo ATP, primary screen (AID 2275);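 also: higher score means fewer live cells and less ATP luminescence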
Conditions: BJeLR fibroblasts viability, 48 h, hits give high values, HRASV12, hTERT and SV40 LT/ST transformed, concentration not given here

SMILES | viability loss activity score
CC(=O)N(c1nc(-c2cc3ccccc3oc2=O)cs1)c1cccc(C)c1C | 5.58% (inactive)
Cc1cc(-c2nc(C)c(-c3nnc(SCC(=O)Nc4ccccc4)n3C)s2)no1 | -2.45% (inactive)
O=C(c1ccccc1)c1cnn(-c2ccc(Cl)cc2)n1 | 14.6% (inactive)
CCOC(=O)CCN1N=C(c2ccc(CC)cc2)CCC1=O | -3.96% (inactive)
CCOC(=O)c1cccc(NC(=O)CCOc2ccccc2)c1 | 2.1% (inactive)
O=C(O)C1=NN(c2ccccc2)C(=O)/C1=C/c1cccs1 | 5.24% (inactive)
CN1/C(=C/C(=S)C(C)(C)C)Sc2ccccc21 | 0.712% (inactive)
COc1cc(OC)c(N(C)C(=O)c2ccc3c(=O)n4c(nc3c2)CCCCC4)cc1Cl | 4.36% (inactive)
Cc1ccc(NC2CCCCC2NS(=O)(=O)c2ccccc2)cc1 (centres undefined) | 8.06% (inactive)
COC(=O)c1ccccc1Oc1c(F)c(F)nc(N2CCOCC2)c1F | 2.06% (inactive)
CC(C)(C)NC(=S)N1CCn2cccc2C1c1ccccc1F (centres undefined) | -3.87% (inactive)
CCC1=Nc2cc(C(=O)NCCCN3CCOCC3)ccc2Sc2ccc(Br)cc21 | 7.81% (inactive)
CC(C)Nc1ccc(-n2nc3ccccc3[n+]2[O-])cc1 | 2.31% (inactive)
COc1cc(S(=O)(=O)N2CCCCCCC2)ccc1-n1cnnn1 | -2.51% (inactive)
CCOC(=O)c1cc2c(C)n(-c3ccccc3)c(C)c2cc(C(=O)OCC)c1=O | -1.14% (inactive)
Cc1ccc(CCNC(=O)C2(NS(=O)(=O)c3cccc4cccnc34)CCCCC2)cc1 | 2.11% (inactive)
Cc1ccccc1NCC(=O)NN | -2.54% (inactive)
O=C(Oc1ccc(Br)cc1)c1ccco1 | -1.65% (inactive)
O=C(NC1CCCC1)c1cc(-c2ccc(Br)cc2)on1 | -5.17% (inactive)
CCn1cc(C(=O)NC2CCCC(C)C2C)c2cc(OC)c(OC)cc2c1=O (centres undefined) | 2.08% (inactive)
COc1ccc(/C=C/C(=O)O[C@@H]2[C@@H](OC(=O)/C=C/c3ccc(OC)cc3)[C@H](C)O[C@@H](O[C@H]3[C@@H]4C=CO[C@@H](O[C@@H]5O[C@H](CO)[C@@H](O)[C@H](O)[C@H]5O)[C@@H]4[C@@]4(CO)O[C@@H]34)[C@@H]2OC(C)=O)cc1 | -3.51% (inactive)
C[C@@H]1CN([C@@H](C)CO)C(=O)c2cccc(NC(=O)Nc3ccc(C(F)(F)F)cc3)c2O[C@@H]1CN(C)S(=O)(=O)c1ccc(F)cc1 | -0.826% (inactive)
CC(C)(C)C(=O)CSc1nc2ccccc2c(=O)n1CC1CC1 | -4.35% (inactive)
O=c1n(Cc2ccccc2)c2ccccc2n1Cc1ccccc1 | 6.4% (inactive)
